These results are taken from the antibiotic and cytotoxicity screens of Wong et al. (2023).

Hit rate of the full screen: of about 39,000 compounds, about 1,500 (3.8%) were called active. Only a selection was taken, and actives are over-represented in it overall.

The assay has as its system HSkMC (human skeletal muscle cells). Briefly: cytotoxicity call (relative viability < 0.9). The following applies: 10 µM.
Take `C=CCC[C@H](Cc1ccc(F)cc1)C(=O)O[C@@H](CNC(=O)[C@@H](CC=C)CC(=O)N[C@@H](CO)Cc1ccccc1)c1ccccc1`: the cytotoxicity call was “inactive”.

Take `C[C@@H]1CCCCO[C@H](CN(C)S(C)(=O)=O)[C@@H](C)CN([C@@H](C)CO)C(=O)c2cc(NS(=O)(=O)c3ccccc3)ccc2O1`: the cytotoxicity call was “inactive”.

For the compound `CS(=O)(=O)Nc1ccc2c(c1)[C@H]1C[C@H](CC(=O)NCc3ccc(-c4ccccc4)cc3)O[C@H](CO)[C@H]1O2`, the cytotoxicity call is “inactive”.

With `C[C@H]1CCCCO[C@H](CN(C)Cc2ccc(C(F)(F)F)cc2)[C@@H](C)CN([C@@H](C)CO)C(=O)c2cc(NC(=O)NC3CCCCC3)ccc2O1`, the cytotoxicity call was “inactive”.

As for `C[C@H]1CN([C@@H](C)CO)C(=O)Cc2cc(NC(=O)NC3CCCCC3)ccc2O[C@@H]1CN(C)C(=O)Nc1ccc(C(F)(F)F)cc1`, the cytotoxicity call is “inactive”.

Turning to `CC(C)NC(=O)Nc1ccc2c(c1)C(=O)N(C)[C@H]1CC[C@H](CC(=O)NCc3ccc(F)cc3)O[C@H]1CO2`, the cytotoxicity call is “inactive”.

With `C[C@@H]1CCCCO[C@@H](CN(C)CC2CCCCC2)[C@@H](C)CN([C@H](C)CO)C(=O)c2cc(NC(=O)Nc3ccc(C(F)(F)F)cc3)ccc2O1`, the cytotoxicity call is “active”.

`CCOCCOCCOc1oc(C(=O)NC2CCCCC2)c(-c2ccc(Cl)cc2)c1S(=O)(=O)c1ccc(Cl)cc1`: the cytotoxicity call is “inactive”.

Regarding `C[C@@H]1CCCCO[C@@H](CN(C)Cc2ccc3c(c2)OCO3)[C@@H](C)CN([C@@H](C)CO)C(=O)c2cc(NC(=O)Nc3cccc4ccccc34)ccc2O1`, the cytotoxicity call is “inactive”.

`C[C@@H]1CN([C@H](C)CO)C(=O)c2cc(NC(=O)Nc3ccc(C(F)(F)F)cc3)ccc2O[C@@H](C)CCCCO[C@H]1CN(C)Cc1ccc(C(F)(F)F)cc1`: the cytotoxicity call was “active”.

As for `C[C@H]1CN([C@@H](C)CO)C(=O)CCCn2nncc2CO[C@H]1CN(C)C(=O)CCCN(C)C`, the cytotoxicity call is “inactive”.

As for `COc1ccc(S(=O)(=O)N(C)C[C@H]2Oc3ccc(NC(=O)Cn4cnnn4)cc3CC(=O)N([C@H](C)CO)C[C@@H]2C)cc1`, the cytotoxicity call was “inactive”.

Take `C[C@@H]1CCCCO[C@H](CN(C)Cc2ccc(Cl)c(Cl)c2)[C@H](C)CN([C@@H](C)CO)C(=O)c2cc(NC(=O)CCC(F)(F)F)ccc2O1`: the cytotoxicity call is “inactive”.

Consider `C[C@H]1CN([C@@H](C)CO)C(=O)Cc2cc(NC(=O)Nc3ccc(F)cc3)ccc2O[C@@H]1CN(C)C(=O)Nc1ccc(C(F)(F)F)cc1`, for which the cytotoxicity call is “inactive”.

In the case of `C[C@H]1CN([C@@H](C)CO)C(=O)Cc2cc(NC(=O)Nc3ccc(Cl)c(Cl)c3)ccc2O[C@H]1CN(C)S(=O)(=O)c1ccc(Oc2ccccc2)cc1`, the cytotoxicity call was “inactive”.

For the compound `NCc1nncn1-c1ccccc1`, the cytotoxicity call is “inactive”.

As for `C[C@@H]1CN([C@H](C)CO)C(=O)c2cccc(NC(=O)Nc3cccc4ccccc34)c2O[C@@H]1CN(C)S(=O)(=O)c1ccc(F)cc1`, the cytotoxicity call is “inactive”.

As for `C[C@H](CO)N1C[C@H](C)[C@H](CN(C)C(=O)Nc2ccc(C(F)(F)F)cc2)Oc2c(NS(=O)(=O)c3ccc(Cl)cc3)cccc2C1=O`, the cytotoxicity call was “active”.

For `COc1ccc(NC(=O)Nc2ccc3c(c2)C(=O)N([C@@H](C)CO)C[C@@H](C)[C@H](CN(C)C(=O)C2CCCCC2)OCCCC[C@H](C)O3)cc1`, the cytotoxicity call is “inactive”.

For the compound `Cc1ccc(S(=O)(=O)N(C)C[C@H]2OCCCC[C@@H](C)Oc3ccc(NC(=O)Nc4ccc(F)cc4)cc3C(=O)N([C@@H](C)CO)C[C@@H]2C)cc1`, the cytotoxicity call was “active”.

Consider `O=C(C[C@@H]1CC[C@@H]2NC[C@H](O)COC[C@H]2O1)NCCN1CCCCC1`, for which the cytotoxicity call is “inactive”.

For the compound `C[C@@H](O)C#Cc1ccc2c(c1)O[C@H](CN(C)C(=O)C1CCCCC1)[C@@H](C)CN([C@@H](C)CO)S2(=O)=O`, the cytotoxicity call was “inactive”.

Take `Cn1c(=O)c2c(nc(SCSc3nc4c(c(=O)n(C)c(=O)n4C)n3C)n2C)n(C)c1=O`: the cytotoxicity call is “inactive”.

Turning to `C[C@@H]1CCCCO[C@@H](CN(C)S(=O)(=O)c2ccc(Cl)cc2)[C@H](C)CN([C@@H](C)CO)C(=O)c2cc(NC(=O)Nc3ccc(C(F)(F)F)cc3)ccc2O1`, the cytotoxicity call was “inactive”.

For `CC(C)NC(=O)Nc1ccc2c(c1)C(=O)N(C)[C@H]1CC[C@@H](CC(=O)NCc3ccc(F)cc3)O[C@@H]1CO2`, the cytotoxicity call was “inactive”.

Turning to `Cc1cccc([C@@H](N)c2nccn2C)c1`, the cytotoxicity call is “inactive”.

On to `C[C@@H]1CN([C@@H](C)CO)C(=O)c2cc(C#CC3(O)CCCC3)cnc2O[C@@H]1CN(C)C(=O)C1CCOCC1`, for which the cytotoxicity call was “inactive”.

Turning to `CC(C)NC(=O)N(C)C[C@@H]1Oc2ccc(NS(=O)(=O)c3ccccc3)cc2C(=O)N([C@H](C)CO)C[C@@H]1C`, the cytotoxicity call is “inactive”.

For `O=C(O)Cc1nnc(-c2ccncc2)[nH]1`, the cytotoxicity call is “inactive”.

As to `C[C@H](CO)N1C[C@H](C)[C@H](CN(C)S(=O)(=O)c2cccs2)Oc2ncc(C#CC(C)(C)O)cc2C1=O`, the cytotoxicity call was “inactive”.

On to `C[C@@H]1CN([C@@H](C)CO)C(=O)Cc2cc(NS(=O)(=O)c3ccc(Cl)cc3)ccc2O[C@@H]1CN(C)Cc1ccc(Oc2ccccc2)cc1`, for which the cytotoxicity call was “active”.

With `Cc1ccc(S(=O)(=O)N(C)C[C@H]2Oc3ccc(NS(=O)(=O)c4ccc(F)cc4)cc3C(=O)N([C@@H](C)CO)C[C@H]2C)cc1`, the cytotoxicity call is “inactive”.

With `c1ccc(CCN2CCNCC2)nc1`, the cytotoxicity call is “inactive”.

For the compound `C[C@@H]1CCCCO[C@H](CN(C)CC2CCCCC2)[C@@H](C)CN([C@H](C)CO)C(=O)c2cc(NC(=O)Nc3ccc(C(F)(F)F)cc3)ccc2O1`, the cytotoxicity call was “active”.

As to `COc1ccc2c3c([nH]c2c1)[C@@H](CO)N(C[C@]13CCN(CC1)Cc1cc(on1)-c1ccccc1)C(=O)Nc1ccc(cc1)F`, the cytotoxicity call was “active”.

As to `COCC(=O)N(C)C[C@H]1Oc2cc(C#CCN(C)C)ccc2S(=O)(=O)N([C@H](C)CO)C[C@H]1C`, the cytotoxicity call is “inactive”.

In the case of `OCc1cn(-c2ccccc2)nn1`, the cytotoxicity call was “inactive”.

`O=C(O)CN1Cc2ccccc2C1=O`: the cytotoxicity call is “inactive”.

As for `Cc1ccc(S(=O)(=O)Nc2ccc3c(c2)C(=O)N([C@H](C)CO)C[C@H](C)[C@@H](CN(C)S(C)(=O)=O)O3)cc1`, the cytotoxicity call is “inactive”.

In the case of `Cc1ccc(S(=O)(=O)Nc2ccc3c(c2)C(=O)N([C@@H](C)CO)C[C@@H](C)[C@@H](CN(C)Cc2ccc(Cl)c(Cl)c2)O3)cc1`, the cytotoxicity call was “active”.

As for `C[C@@H]1CN([C@H](C)CO)C(=O)c2cc(NC(=O)Cn3cnnn3)ccc2O[C@@H]1CN(C)Cc1ccc(C(F)(F)F)cc1`, the cytotoxicity call was “inactive”.

Turning to `O=C(C[C@@H]1C[C@@H]2c3cc(NC(=O)NC4CCCC4)ccc3O[C@@H]2[C@@H](CO)O1)NCc1ccc(-c2ccccc2)cc1`, the cytotoxicity call was “inactive”.

On to `Cc1noc(C)c1S(=O)(=O)N(C)C[C@@H]1Oc2ccc(NS(=O)(=O)c3ccc(Cl)cc3)cc2C(=O)N([C@H](C)CO)C[C@@H]1C`, for which the cytotoxicity call is “inactive”.

As for `O=C(C[C@@H]1CC[C@@H](NC(=O)c2cnccn2)[C@H](CO)O1)NCc1ccccc1F`, the cytotoxicity call was “inactive”.

Take `Cc1c2oc3c(C)ccc(C(=O)N[C@@H]4C(=O)N[C@@H](C(C)C)C(=O)N5CCC[C@H]5C(=O)N(C)CC(=O)N(C)[C@@H](C(C)C)C(=O)O[C@@H]4C)c3nc-2c(C(=O)N[C@@H]2C(=O)N[C@@H](C(C)C)C(=O)N3CCC[C@H]3C(=O)N(C)CC(=O)N(C)[C@@H](C(C)C)C(=O)O[C@@H]2C)c(N)c1=O`: the cytotoxicity call was “inactive”.

Take `C[C@@H]1CN([C@H](C)CO)C(=O)c2cc(C#CC3(O)CCCC3)cnc2O[C@@H]1CN(C)C(=O)Cc1ccncc1`: the cytotoxicity call is “inactive”.

As to `C[C@H](CO)N1C[C@H](C)[C@H](CN(C)Cc2ccc3c(c2)OCO3)OCCCC[C@H](C)Oc2ccc(NC(=O)Nc3cccc4ccccc34)cc2C1=O`, the cytotoxicity call was “active”.

For the compound `C[C@@H]1CN([C@H](C)CO)C(=O)c2cc(NC(=O)NC3CCCCC3)ccc2O[C@@H]1CN(C)Cc1ccc(C(F)(F)F)cc1`, the cytotoxicity call was “inactive”.

On to `COc1ccc(NC(=O)Nc2cccc3c2O[C@@H](CN(C)Cc2ccc(-c4ccccc4)cc2)[C@@H](C)CN([C@H](C)CO)C3=O)cc1`, for which the cytotoxicity call was “inactive”.

As for `C[C@@H]1CN([C@@H](C)CO)C(=O)Cc2cc(NC(=O)Nc3ccc(F)cc3)ccc2O[C@@H]1CN(C)S(C)(=O)=O`, the cytotoxicity call was “inactive”.

As for `COc1ccc(C#Cc2ccc3c(c2)[C@]2(C(=O)N3)[C@H](c3ccccc3OCCO)N3[C@H](c4ccccc4)[C@H](c4ccccc4)OC(=O)[C@H]3[C@@H]2C(=O)NC[C@H](O)c2ccccc2)cc1`, the cytotoxicity call was “inactive”.

As for `C[C@@H]1CN([C@@H](C)CO[Si](C)(C)C(C)(C)C)C(=O)c2cc(NC(=O)Nc3ccccc3)ccc2O[C@@H](C)CCCCO[C@H]1CN(C)S(=O)(=O)c1ccc(F)cc1`, the cytotoxicity call is “inactive”.

As for `C[C@@H]1CCCCO[C@@H](CN(C)S(C)(=O)=O)[C@@H](C)CN([C@@H](C)CO)C(=O)c2cc(NS(=O)(=O)c3ccccc3)ccc2O1`, the cytotoxicity call was “inactive”.

For `C[C@@H]1CCCCO[C@@H](CN(C)C(=O)c2ccccc2)[C@@H](C)CN([C@H](C)CO)C(=O)c2cc(NC(=O)Cc3ccccc3)ccc2O1`, the cytotoxicity call was “inactive”.

On to `Cc1noc(C)c1S(=O)(=O)N(C)C[C@H]1OCCCC[C@@H](C)Oc2ccc(NC(=O)Nc3ccccc3)cc2C(=O)N([C@@H](C)CO)C[C@@H]1C`, for which the cytotoxicity call is “inactive”.

In the case of `C[C@H]1CCCCO[C@H](CN(C)Cc2ccc3c(c2)OCO3)[C@@H](C)CN([C@@H](C)CO)C(=O)c2cc(NC(=O)Nc3ccc(C(F)(F)F)cc3)ccc2O1`, the cytotoxicity call was “active”.

For `COc1cccc(S(=O)(=O)N(C)C[C@H]2Oc3cc(Br)ccc3S(=O)(=O)N([C@@H](C)CO)C[C@H]2C)c1`, the cytotoxicity call is “inactive”.

On to `C[C@@H]1CCCCO[C@H](CN(C)S(=O)(=O)c2ccccc2)[C@@H](C)CN([C@@H](C)CO)C(=O)c2cc(NC(=O)C3CCCCC3)ccc2O1`, for which the cytotoxicity call was “inactive”.

Turning to `C[C@@H]1CCCCO[C@H](CN(C)S(=O)(=O)c2cccs2)[C@H](C)CN([C@@H](C)CO)C(=O)c2cc(NC(=O)Nc3ccccc3)ccc2O1`, the cytotoxicity call was “inactive”.
